Screens: PubChem, several laboratories
Bim-Mcl-1: inhibitors of Bim-Mcl-1 interaction, human | Q07820 | Bead-based flow cytometry, Bim peptide-Mcl-1 binding | inhibition, % at 10 µM | 190,000 compounds, 0.1% hits | AID 1009; in the data active = inhibition above about 40%
Target sequence (Q07820 whole entry, looked up): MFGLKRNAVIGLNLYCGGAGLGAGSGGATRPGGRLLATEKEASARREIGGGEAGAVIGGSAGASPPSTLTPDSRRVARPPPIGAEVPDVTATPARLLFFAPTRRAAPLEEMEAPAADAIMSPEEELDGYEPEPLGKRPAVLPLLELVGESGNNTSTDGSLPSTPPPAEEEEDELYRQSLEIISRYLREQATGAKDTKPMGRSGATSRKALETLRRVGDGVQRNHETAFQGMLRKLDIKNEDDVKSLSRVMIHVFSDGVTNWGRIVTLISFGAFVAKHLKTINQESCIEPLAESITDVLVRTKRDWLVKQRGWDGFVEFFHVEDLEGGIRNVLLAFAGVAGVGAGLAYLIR
Mcl1-Bid inh: Mcl-1/Bid interaction inhibition. TR-FRET Mcl-1/Bid-Dy647 peptide binding, 1536-well. 220,000 compounds, 0.97% hits. AID 1021. inhibition, % at 21.7 µM;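 active = compounds that cut the binding signal by more than half at the single screening dose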;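 also: His-tagged Mcl-1 with europium anti-His antibody binding Bid BH3 peptide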
Mcl1 Noxa PPI: disrupts binding of human Mcl-1 to Noxa peptide; inhibition, % at 21.7 µM; 220,000 compounds, 1.5% hits; TR-FRET Mcl-1/Noxa peptide binding, 2 h;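 active = compounds that cut the protein-peptide binding signal by more than 50% relative to plate controls in a single-dose test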;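 also: His-tagged Mcl-1 with rhodamine Noxa BH3 peptide and terbium anti-His antibody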
MCL1-BIM inh: disrupts human MCL1 binding to BIM-BH3 peptide; Q07820; GST-MCL1 / FITC-Bim-BH3 fluorescence polarization; inhibition, % at 10.9 µM; 320,000 compounds, 0.68% hits; AID 2057;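 active = inhibition above the mean inhibition of all tested compounds plus 3 SD, set per campaign, cut at about 40% in these data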;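 also: higher means more loss of mP so more displacement of Bim peptide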
BCLXL inh: Bcl-xL (human) inhibition; GST-Bcl-xL / FITC-Bim BH3 peptide fluorescence polarization; inhibition, % at 10.9 µM; 320,000 compounds, 0.7% hits; Q07817;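 active = inhibition above the mean of all tested compounds plus 3 SD, cutoff set per campaign, cut at about 30% in these data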;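 also: inhibitors lower millipolarization by displacing the labeled peptide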
GLD-1 TGE inh: GLD-1-TGE RNA interaction inhibition (C. elegans) | inhibition, % at 5.96 µM | 320,000 compounds, 0.44% hits | purified GLD-1 + fluorescein TGE RNA, fluorescence polarization;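 active = percent inhibition above a per-plate cutoff, the plate mean of test compounds plus 3 SD, cut at about 30% in these data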
Numbers stand for hits; n = inactive; x = no result given. Rows were chosen to be rich in hits. Some 2.3% of all compounds tested hit in one or more screens of this group.

SMILES	Bim-Mcl-1	Mcl1-Bid inh	Mcl1 Noxa PPI	MCL1-BIM inh	BCLXL inh	GLD-1 TGE inh
CC(=O)Cc1cc(O)c2ccccc2c1OC(=O)c1ccc(Br)cc1	x	96.2	n	n	n	n
Cc1ccc(CNC(=O)c2ccc3nc4[nH]c5ccccc5c4nc3c2)cc1	n	68	n	x	x	x
O=C1c2cccc3c(N4CCCCC4)ccc(c23)C(=O)N1c1ccccc1O	n	n	n	n	35	n
CCOC(=O)CN1C(=O)S/C(=C/c2ccc(OC)c([N+](=O)[O-])c2)C1=O	n	n	n	n	n	n
Cc1ccc(C(C)C)c(OCC(O)CNC2CCCC2)c1 (stereo not drawn)	x	x	x	n	n	n
CC(C)(C)OC(=O)NCCCC1=CC2=CC(=O)C(C)(OC(=O)c3ccc(Cl)nc3)C(=O)C2=CO1 (stereo not drawn)	x	x	x	85.3	80.2	92.6
Cc1sc2nc(CN3CCN(c4ccc(O)cc4)CC3)[nH]c(=O)c2c1C	x	n	67	n	n	n
COc1ccc(NC2c3ncccc3C(=O)N2Cc2ccccc2)c(OC)c1 (stereo not drawn)	n	64	n	n	n	n
O=[N+]([O-])c1cc(/C=N/n2c(-c3ccncc3)n[nH]c2=S)ccc1Cl	n	n	65	n	n	n
O=C(CCN1C(=O)C2C3C=CC(C3)C2C1=O)NCCN1CCCc2ccccc21 (stereo not drawn)	n	n	n	n	34.0	n
CCN(CC)c1ccc(NC(=O)COc2ccc(N(C)S(=O)(=O)c3cccs3)cc2)cc1	n	n	65	n	n	n
Cn1c(=O)c(-c2cc(Br)ccc2N)nc2ccccc21	n	n	n	n	n	n
CCC(=O)c1ccc(OCC(O)CN2CCOCC2)cc1 (stereo not drawn)	n	n	n	n	n	n
C/C(=N\OCC(=O)Nc1ccccc1Br)c1cccs1	n	n	n	n	n	n
C=CCSC1=Nc2sccc2C2=NC(=O)CN12	n	n	56	n	n	n
c1ccc(Nc2cccc(Nc3ccccc3)c2)cc1	n	n	88	n	n	n
CCN(CC)C(=O)c1c(C)[nH]c(=S)c(C#N)c1-c1ccco1	n	n	58.9	n	n	n
COc1ccccc1N1CCN(C(=O)Cn2nc3n(C)c4ccccc4n3c(=O)c2=O)CC1	n	n	n	n	n	31
CCCCCCC(C)OC(=O)Nc1cccc2ccccc12 (stereo not drawn)	x	n	n	n	n	n
Cc1c(C(=O)O)sc2nc(CSc3nnc(-c4ccc(F)cc4)n3C)[nH]c(=O)c12	n	n	n	n	n	n
O=C1C(=Cc2ccco2)C(=O)c2ccccc21	n	n	n	n	n	n
C[C@H](N)c1nnc(SCC(N)=O)o1	x	n	n	n	n	n
O=[N+]([O-])c1cc(/C=N\Nc2ccccn2)ccc1Cl	x	x	x	n	n	n
Oc1ccc(N=Nc2nc(-c3ccccc3)c(-c3ccccc3)[nH]2)cc1	n	n	n	n	n	84
CCNc1ccccc(-c2ccc3ccccc3n2)c1=O	n	n	n	n	n	n
SMILES	Bim-Mcl-1	Mcl1-Bid inh	Mcl1 Noxa PPI	MCL1-BIM inh	BCLXL inh	GLD-1 TGE inh
CCOc1ccccc1NC(=O)CCn1ccnc1	x	x	x	n	n	n
CN1C(=O)/C(=C/c2cc(N=Nc3ccccc3)ccc2O)SC1=S	n	n	53.8	n	n	n
COc1ccc(CNC(=O)C(=O)NCCCn2ccnc2)cc1	n	n	n	n	n	n
O=C1/C(=C/c2ccc([N+](=O)[O-])cc2)C=C(c2ccccc2)N1c1ccccc1	n	n	n	n	n	n
O=C(CCl)NC(Cc1c[nH]c2ccc(OCc3ccccc3)cc12)C(=O)O (stereo not drawn)	x	x	x	n	n	n
O=C(OC1CCc2ccccc2C1=O)c1ccccc1O (stereo not drawn)	n	54	n	n	n	n
O=C(Nc1ccc(Oc2ccc3c(c2)C(=O)N(c2ccc(O)cc2)C3=O)cc1)c1cccs1	n	65.8	n	n	n	n
CC(C)OCCCNC(=O)c1c(N)n(/N=C/c2cccs2)c2nc3ccccc3nc12	n	61	n	n	n	n
CC(=O)[C@@H]1[C@@H]2C(=O)N(Cc3ccccc3)C(=O)[C@@H]2C2c3ccccc3C=CN21 (stereo partly drawn)	n	n	n	49.6	46.4	38.5
CC1(c2ccccc2)NC(=O)N(CC(=O)N(c2ccccc2)C2CCS(=O)(=O)C2)C1=O (stereo not drawn)	x	x	x	x	x	n
